Bioassay records (PubChem)
F508del corr: correctors of CFTR F508del function in bronchial epithelial cells; CFBE cells, YFP halide quenching; stimulated with forskolin plus potentiator P3; % fluorescence drop versus neutral controls; activity (quench increase), % at 7.58 µM; 350,000 tested, 0.36% active; AID 720511;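 active = mean added fluorescence quench of at least 8% versus neutral control, with both replicates also reaching 8%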;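 also: cells transiently co-express mutant CFTR-F508del with the halide-sensitive YFP; corrector assay measuring rescue of mutant channel to the surface after 24 h compound exposure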
PAX8 inh HTS: lowers PAX8-driven luciferase in RMG-I cells; 360,000 tested, 1.2% active; AID 652154; RMG-I TPO-luciferase reporter, SteadyGlo, 24 h; inhibition, % at 12.6 µM;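 active = mean replicate inhibition at least 60% with every replicate also reaching 60%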;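 also: luciferase light reporting Pax8 driven TPO promoter activity; plate controls were median of neutral control wells for no effect and mitoxantrone controls for full effect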
GAA850 FXN act: increases GAA850 frataxin promoter reporter activity | HEK293 lucGAA850 FXN promoter luciferase reporter, 24 h; percent of 10 µM SAHA response | activation, % at 6 µM | 360,000 tested, 0.56% active;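 active = activation above the average of all compounds screened plus 3 SD, cutoff fixed separately per campaign, cut at about 7.5% in these data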;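 also: 0% = DMSO wells and 100% = 10 µM SAHA wells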
HIV Env fusion: blocks HIV Env-driven cell-cell fusion. 360,000 tested, 1.1% active. inhibition, % at 12.3 µM. AID 651610. HeLa-JRFL Env/CEM21 cell fusion, luciferase;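 active = mean replicate inhibition score of at least 50 and every replicate individually at or above 50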;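 also: 0% = plate neutral controls and 100% = maraviroc near 300 nM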
EWS-Fli inh: blocks EWS/Fli oncoprotein-driven transcription | A673 NR0B1-luciferase reporter, viability-normalised | inhibition, % at 12.6 µM | 350,000 tested, 0.67% active | AID 651661;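 active = mean inhibition of at least 50% after viability correction, with every replicate also passing that limit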;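 also: firefly luciferase signal divided by Alamar Blue viability fluorescence both relative to DMSO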
GAA30 FXN cntr: activates GAA30 frataxin promoter, counter-screen for GAA850 activators. shares compounds with GAA850 FXN act. HEK293 lucGAA30 FXN promoter luciferase, 24 h; DMSO = 0%, 5 µM ipriflavone = 100%. activation, % at 6 µM. 1,900 tested, 66% active;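 active = mean activation above the mean of solvent-only control wells plus 3 SD, cut at about 22% in these data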;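 also: counterscreen of GAA850 promoter hits where activity marks nonselective or luminescence artifacts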
FXN GAA850 conf: confirmation of GAA850 frataxin (FXN) promoter activators; shares compounds with GAA850 FXN act; HEK293 lucGAA850 FXN promoter luciferase reporter, 24 h; 100% = activation by SAHA; activation, % at 6 µM; 1,900 tested, 86% active;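 active = mean activation above a set limit taken from the primary screen, cut at about 8% in these data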;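 also: 0% = DMSO wells and 100% = 10 µM SAHA wells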
Numbers without * were called inactive; i = inactive; nt = not tested or not shown; ! = not confirmed by another sample; [ ] = remark or other dose. This is a sample that favours compounds with a hit; in the whole collection about 2.5% have one here.

SMILES	F508del corr	PAX8 inh HTS	GAA850 FXN act	HIV Env fusion	EWS-Fli inh	GAA30 FXN cntr	FXN GAA850 conf
CCCNC(=O)Nc1ccc2c(c1)C(=O)N(C)C[C@@H](OC)[C@@H](C)CN[C@@H](C)CO2	2	-6	nt	1[16.7 µM]	-1	nt	nt
CN(C)c1nc(OCCNC(=O)Nc2ccc(Cl)cc2)nc(N(C)C)n1	0	-15	-3	3	-4	nt	nt
Cn1cncc1C#Cc1ccc2c(=O)c3ccccc3oc2c1	0	-224	7.9*	13	-88	67*	40*
CC[C@]12c3[nH]c4ccc(OC)cc4c3CCN1C(=O)C(CC(=O)NCCCN(C)C)C[C@@H]2C(=O)N1CCN(C(=O)C2CC2)CC1 (some centres undefined)	3	2	-1	11	-5	nt	nt
N#C[C@@H]1[C@H](c2ccc(C3=CCCCC3)cc2)[C@H](CO)N1C(=O)c1ccccn1	-1	-13	nt	1[16.7 µM]	3	nt	nt
Cc1ccc(S(=O)(=O)NC[C@@H]2CC[C@@H]3[C@@H](CN3Cc3cc(-c4ccccc4)on3)O2)cc1	1	nt	nt	nt	18	nt	nt
COc1ccc(CN2CC3(C2)CN(Cc2ccc4c(c2)OCO4)[C@H](CO)c2[nH]c4cc(OC)ccc4c23)cc1	5	nt	nt	nt	16	nt	nt
CCOC(=O)C(C)Oc1cccc2c(=O)n(CC(=O)Nc3ccc4c(c3)OCCO4)ccc12 (centres undefined)	3	-32	11*	-1	30	4	-1
CCCC[C@@H]1CNCCN1CCc1cc(C(F)(F)F)cc(C(F)(F)F)c1	2	-8	-2	39	13	nt	nt
COc1ccc(NC(=O)N(C)C[C@@H]2Oc3ccc(NS(=O)(=O)c4ccc(C)cc4)cc3C(=O)N([C@@H](C)CO)C[C@H]2C)cc1	-2	6	nt	-16[16.7 µM]	-7	nt	nt
CCCn1c(SCc2ccc(Cl)cc2)nc2c1c(=O)[nH]c(=O)n2C	nt	nt	9.3*	nt	nt	10	15*
Cc1cc(O)c(NC(=O)c2ccc(Br)o2)cc1C	nt	-23	9.3*	-14	nt	91*	27*
c1ccc2nc3c(ccc4ccccc43)cc2c1	3	-248	7.7*	-265	-105	106*	37*
O=C(NC(=S)NC1CCCCCC1)c1cncc(Br)c1	nt	-145	8.3*	nt	nt	95*	33*
CO[C@H]1O[C@H](CO)[C@@H](OC(=O)Nc2ccccc2)[C@H](OC(=O)Nc2ccc3c(c2)OCO3)[C@@H]1OC(=O)Nc1ccc2c(c1)OCO2	-1	nt	nt	-4[16.7 µM]	-4	nt	nt
Oc1ccc(-c2csc(Nc3ncccn3)n2)cc1O	3	-102	16*	-74	7	108*	45*
Cc1ccc(Cl)cc1N1CCN(C(=O)C2CCN(c3nnc(-n4cccc4)s3)CC2)CC1	1	39	8.2*	56*	20	2	3
C[C@@H]1CN([C@H](C)CO)C(=O)c2cc(N(C)C)ccc2O[C@@H](C)CCCCO[C@@H]1CN(C)Cc1ccc(C(F)(F)F)cc1	2	57	nt	15[16.7 µM]	9	nt	nt
O=C(C[C@@H]1C[C@@H]2c3cc(NC(=O)c4ccc5c(c4)OCO5)ccc3O[C@@H]2[C@@H](CO)O1)NCc1cccc(F)c1	1	-2	nt	16[16.7 µM]	-2	nt	nt
O=C(NC(=S)Nc1cccnc1Cl)c1ccco1	1	-59	7.8*	-25	-78	64*	20*
COC(=O)c1ccc(COc2ccc(/C=N/Nc3cccc(C(=O)O)c3)cc2)cc1	-1	-26	6	-7	-38	nt	nt
Cc1c(C(=O)N2CCc3ccccc32)oc2c1C(=O)CC(C)(C)C2	nt	nt	11*	-150	nt	113*	40*
O=S(=O)(c1ccc(F)cc1)N1CCCCN2[C@H](C1)[C@@H](c1ccc(-c3ccccc3)cc1)[C@@H]2CO	4	-21	nt	nt	8	nt	nt
C[C@@H]1CCCCO[C@H](CN(C)Cc2ccc(C(=O)Nc3ccccc3N)cc2)[C@@H](C)CN([C@H](C)CO)C(=O)c2cc(NS(=O)(=O)c3ccccc3)ccc2O1	4	22	nt	nt	-4	nt	nt
CCOC(=O)c1sc2nc(C)nc(NCc3ccc(Cl)cc3)c2c1C	-4	-48	-2	45	1	nt	nt
SMILES	F508del corr	PAX8 inh HTS	GAA850 FXN act	HIV Env fusion	EWS-Fli inh	GAA30 FXN cntr	FXN GAA850 conf
O=C(C=Cc1ccccc1)CC(c1ccccc1)N1CCOCC1 (centres undefined)	-1	25	7.8*	-75	59*	36*	40*
COc1cccc(C(=O)Nc2ccc3c(c2)OC[C@@H](C)N(C(C)=O)C[C@H](C)[C@H](OC)CN(C)C3=O)c1	-3	4	nt	-6[16.7 µM]	-6	nt	nt
CCOC(=O)c1cnc(SCc2ccc(C)cc2)nc1N	nt	nt	7.8*	nt	nt	86*	27*
CO[C@H]1CN(C)C(=O)c2ccc(NC(=O)C3CC3)cc2OC[C@H](C)N(Cc2cncnc2)C[C@@H]1C	0	nt	nt	nt	-3	nt	nt
COc1ccc(N2C(=O)C3CCCN3C2c2cccc(Br)c2)cc1 (centres undefined)	2	-9	12*	-4	1	19	8.8*
O=C(Nc1ccc2c(c1)OCO2)c1ccc(Br)s1	nt	nt	20*	-268	nt	108*	38*
COC(=O)[C@@]1(C)[C@H]2C(=O)N(Cc3ccccc3)C(=O)[C@H]2[C@H]2CN=C(SCc3ccc(C)cc3)N21	2	2	10*	65*	-5	32*	12*
N#Cc1c(OCC(=O)c2ccccc2)nc2c(c1-c1ccco1)CCc1ccccc1-2	nt	nt	3	-61	nt	nt	nt
COc1cc(OC)cc(C(=O)O/N=C(\N)c2ccccn2)c1	2	-11	1	-39	-75	nt	nt
O=C(NCC[C@@H]1CC[C@@H](NS(=O)(=O)c2ccc(F)cc2)[C@@H](CO)O1)Nc1ccc(Cl)cc1	-1	-22	nt	31[16.7 µM]	-29	nt	nt
O=C(C[C@@H]1C[C@@H]2c3cc(NC(=O)CC4CC4)ccc3O[C@@H]2[C@H](CO)O1)NCc1ccc(Cl)cc1	-2	9	nt	9[16.7 µM]	12	nt	nt
Nc1cccc2c1C(=O)N(CCOc1ccc(F)cc1)C2=O	1	-174	8.1*	-53	-62	106*	26*
CCCNC(=O)c1oc2ccc3c(c2c1C)C=CC(C)(C)O3	0	-156	10*	-43	-82	91*	41*
Cc1ccnc(NC(=O)CCCOc2cc(=O)n(C)c3ccccc23)c1	-3	53	8.8*!	i	14	68*	61*
Oc1ccc(-c2csc(-c3cccnc3)n2)cc1O	1	-69	14*	-25	16	62*	31*
Clc1nc(-c2cccnc2)nc2scc(-c3ccccc3)c12	0	-52	8.1*	-4	-42	97*	31*
CC[C@@]1(C(=O)OC)N[C@H](CN(C)C(=O)Nc2ccccc2)[C@@H]2C(=O)N(Cc3ccccc3)C(=O)[C@@H]21	-2	14	12*	60*	-1	16	7
CN(C)c1ccc(/C=C/c2nnnn2-c2ccccc2)cc1	nt	nt	8.3*	nt	nt	125*	38*
